Targets with a hit are over-represented here; the source holds about 8,800 in all. About 0.5% of all pairs of compound and target were hits. A number with no mark means an inactive call.

UniProt O95819, sequence (O95819 whole entry, looked up): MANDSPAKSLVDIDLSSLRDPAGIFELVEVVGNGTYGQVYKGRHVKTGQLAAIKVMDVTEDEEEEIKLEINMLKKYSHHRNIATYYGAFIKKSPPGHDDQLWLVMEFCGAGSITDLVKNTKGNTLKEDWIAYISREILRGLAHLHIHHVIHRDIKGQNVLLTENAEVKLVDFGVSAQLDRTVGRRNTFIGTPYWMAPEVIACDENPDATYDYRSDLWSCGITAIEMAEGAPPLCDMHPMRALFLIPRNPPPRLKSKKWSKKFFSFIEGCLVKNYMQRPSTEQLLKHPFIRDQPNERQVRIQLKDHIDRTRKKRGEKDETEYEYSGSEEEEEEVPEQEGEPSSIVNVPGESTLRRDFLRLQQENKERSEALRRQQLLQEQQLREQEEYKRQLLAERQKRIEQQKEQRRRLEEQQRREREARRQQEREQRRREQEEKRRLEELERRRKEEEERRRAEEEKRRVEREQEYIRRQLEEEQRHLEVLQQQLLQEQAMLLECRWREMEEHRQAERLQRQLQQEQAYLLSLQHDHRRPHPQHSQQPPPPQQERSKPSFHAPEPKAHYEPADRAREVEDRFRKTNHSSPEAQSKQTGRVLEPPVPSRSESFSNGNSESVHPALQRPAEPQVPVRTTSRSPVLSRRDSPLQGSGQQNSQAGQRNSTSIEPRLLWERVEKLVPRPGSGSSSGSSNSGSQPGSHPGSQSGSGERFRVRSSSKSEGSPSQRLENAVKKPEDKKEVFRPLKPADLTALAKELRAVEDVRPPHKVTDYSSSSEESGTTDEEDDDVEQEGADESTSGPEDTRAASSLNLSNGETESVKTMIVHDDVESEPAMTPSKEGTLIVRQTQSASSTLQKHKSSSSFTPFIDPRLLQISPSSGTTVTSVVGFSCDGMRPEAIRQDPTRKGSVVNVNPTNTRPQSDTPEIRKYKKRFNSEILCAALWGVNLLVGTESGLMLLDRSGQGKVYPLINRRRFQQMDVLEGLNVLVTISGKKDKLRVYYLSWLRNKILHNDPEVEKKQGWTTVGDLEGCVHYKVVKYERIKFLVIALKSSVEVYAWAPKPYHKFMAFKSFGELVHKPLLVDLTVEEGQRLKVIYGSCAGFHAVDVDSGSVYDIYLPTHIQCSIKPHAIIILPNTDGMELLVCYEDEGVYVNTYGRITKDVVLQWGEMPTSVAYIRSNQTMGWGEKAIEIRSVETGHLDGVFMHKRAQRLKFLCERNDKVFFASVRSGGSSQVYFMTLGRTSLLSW
UniProt Q9NWR8, sequence (Q9NWR8 whole entry, looked up): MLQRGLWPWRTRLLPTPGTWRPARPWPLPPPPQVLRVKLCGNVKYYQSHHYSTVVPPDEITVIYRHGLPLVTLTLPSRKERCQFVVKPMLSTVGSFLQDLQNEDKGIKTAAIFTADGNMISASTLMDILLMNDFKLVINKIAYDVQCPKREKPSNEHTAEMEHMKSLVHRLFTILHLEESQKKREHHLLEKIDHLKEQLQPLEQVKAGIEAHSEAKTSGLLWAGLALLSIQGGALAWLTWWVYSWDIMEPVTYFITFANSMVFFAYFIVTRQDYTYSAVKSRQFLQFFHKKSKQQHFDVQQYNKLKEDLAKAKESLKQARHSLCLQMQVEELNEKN
UniProt P08473, sequence (P08473 whole entry, looked up): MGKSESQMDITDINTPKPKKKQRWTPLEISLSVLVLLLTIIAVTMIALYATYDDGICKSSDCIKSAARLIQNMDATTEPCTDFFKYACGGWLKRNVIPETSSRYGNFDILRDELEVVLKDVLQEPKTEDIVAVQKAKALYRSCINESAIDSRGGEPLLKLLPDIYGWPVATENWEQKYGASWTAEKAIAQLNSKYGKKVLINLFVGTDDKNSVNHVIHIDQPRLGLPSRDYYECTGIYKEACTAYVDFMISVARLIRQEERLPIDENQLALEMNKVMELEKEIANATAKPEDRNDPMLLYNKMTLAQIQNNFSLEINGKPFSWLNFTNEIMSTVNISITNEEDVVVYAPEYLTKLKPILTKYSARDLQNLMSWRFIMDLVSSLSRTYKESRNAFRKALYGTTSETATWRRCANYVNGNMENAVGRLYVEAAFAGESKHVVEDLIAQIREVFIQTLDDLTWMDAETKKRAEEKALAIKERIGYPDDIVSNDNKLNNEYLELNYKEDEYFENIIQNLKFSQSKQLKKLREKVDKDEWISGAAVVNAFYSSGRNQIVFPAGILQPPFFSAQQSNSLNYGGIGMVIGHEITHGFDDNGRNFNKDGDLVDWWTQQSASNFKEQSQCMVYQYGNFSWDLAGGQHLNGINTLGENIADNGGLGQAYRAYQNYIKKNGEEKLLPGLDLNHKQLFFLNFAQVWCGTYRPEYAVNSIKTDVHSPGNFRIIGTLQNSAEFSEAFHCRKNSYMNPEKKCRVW
UniProt O60337, sequence (O60337 whole entry, looked up): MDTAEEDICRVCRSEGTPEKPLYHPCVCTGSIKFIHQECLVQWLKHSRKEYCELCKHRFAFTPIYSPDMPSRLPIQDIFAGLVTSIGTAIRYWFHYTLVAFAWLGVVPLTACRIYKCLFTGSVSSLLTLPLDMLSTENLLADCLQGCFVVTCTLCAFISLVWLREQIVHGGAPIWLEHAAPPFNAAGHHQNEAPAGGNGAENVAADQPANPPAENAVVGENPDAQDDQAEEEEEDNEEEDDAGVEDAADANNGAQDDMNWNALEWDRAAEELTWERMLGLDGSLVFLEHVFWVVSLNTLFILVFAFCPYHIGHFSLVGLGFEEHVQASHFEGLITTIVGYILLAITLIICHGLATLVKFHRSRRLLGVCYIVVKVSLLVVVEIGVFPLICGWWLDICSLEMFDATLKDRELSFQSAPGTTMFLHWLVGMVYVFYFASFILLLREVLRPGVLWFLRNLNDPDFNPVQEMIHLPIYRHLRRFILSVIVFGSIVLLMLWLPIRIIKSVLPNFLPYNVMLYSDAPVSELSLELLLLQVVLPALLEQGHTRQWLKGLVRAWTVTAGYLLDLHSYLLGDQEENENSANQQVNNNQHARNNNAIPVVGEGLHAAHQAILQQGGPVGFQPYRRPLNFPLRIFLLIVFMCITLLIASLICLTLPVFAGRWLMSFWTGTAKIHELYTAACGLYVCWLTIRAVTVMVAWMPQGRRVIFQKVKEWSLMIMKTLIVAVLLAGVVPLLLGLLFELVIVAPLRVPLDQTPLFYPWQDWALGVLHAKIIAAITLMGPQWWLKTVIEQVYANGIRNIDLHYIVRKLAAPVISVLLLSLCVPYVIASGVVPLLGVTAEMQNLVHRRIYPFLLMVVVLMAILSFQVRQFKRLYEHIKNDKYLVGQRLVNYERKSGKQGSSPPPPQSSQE
UniProt O15243, sequence (O15243 whole entry, looked up): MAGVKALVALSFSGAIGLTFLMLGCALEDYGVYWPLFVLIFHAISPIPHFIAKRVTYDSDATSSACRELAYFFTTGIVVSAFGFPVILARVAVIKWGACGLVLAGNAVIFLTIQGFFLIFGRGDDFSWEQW
UniProt Q96NW7, sequence (Q96NW7 whole entry, looked up): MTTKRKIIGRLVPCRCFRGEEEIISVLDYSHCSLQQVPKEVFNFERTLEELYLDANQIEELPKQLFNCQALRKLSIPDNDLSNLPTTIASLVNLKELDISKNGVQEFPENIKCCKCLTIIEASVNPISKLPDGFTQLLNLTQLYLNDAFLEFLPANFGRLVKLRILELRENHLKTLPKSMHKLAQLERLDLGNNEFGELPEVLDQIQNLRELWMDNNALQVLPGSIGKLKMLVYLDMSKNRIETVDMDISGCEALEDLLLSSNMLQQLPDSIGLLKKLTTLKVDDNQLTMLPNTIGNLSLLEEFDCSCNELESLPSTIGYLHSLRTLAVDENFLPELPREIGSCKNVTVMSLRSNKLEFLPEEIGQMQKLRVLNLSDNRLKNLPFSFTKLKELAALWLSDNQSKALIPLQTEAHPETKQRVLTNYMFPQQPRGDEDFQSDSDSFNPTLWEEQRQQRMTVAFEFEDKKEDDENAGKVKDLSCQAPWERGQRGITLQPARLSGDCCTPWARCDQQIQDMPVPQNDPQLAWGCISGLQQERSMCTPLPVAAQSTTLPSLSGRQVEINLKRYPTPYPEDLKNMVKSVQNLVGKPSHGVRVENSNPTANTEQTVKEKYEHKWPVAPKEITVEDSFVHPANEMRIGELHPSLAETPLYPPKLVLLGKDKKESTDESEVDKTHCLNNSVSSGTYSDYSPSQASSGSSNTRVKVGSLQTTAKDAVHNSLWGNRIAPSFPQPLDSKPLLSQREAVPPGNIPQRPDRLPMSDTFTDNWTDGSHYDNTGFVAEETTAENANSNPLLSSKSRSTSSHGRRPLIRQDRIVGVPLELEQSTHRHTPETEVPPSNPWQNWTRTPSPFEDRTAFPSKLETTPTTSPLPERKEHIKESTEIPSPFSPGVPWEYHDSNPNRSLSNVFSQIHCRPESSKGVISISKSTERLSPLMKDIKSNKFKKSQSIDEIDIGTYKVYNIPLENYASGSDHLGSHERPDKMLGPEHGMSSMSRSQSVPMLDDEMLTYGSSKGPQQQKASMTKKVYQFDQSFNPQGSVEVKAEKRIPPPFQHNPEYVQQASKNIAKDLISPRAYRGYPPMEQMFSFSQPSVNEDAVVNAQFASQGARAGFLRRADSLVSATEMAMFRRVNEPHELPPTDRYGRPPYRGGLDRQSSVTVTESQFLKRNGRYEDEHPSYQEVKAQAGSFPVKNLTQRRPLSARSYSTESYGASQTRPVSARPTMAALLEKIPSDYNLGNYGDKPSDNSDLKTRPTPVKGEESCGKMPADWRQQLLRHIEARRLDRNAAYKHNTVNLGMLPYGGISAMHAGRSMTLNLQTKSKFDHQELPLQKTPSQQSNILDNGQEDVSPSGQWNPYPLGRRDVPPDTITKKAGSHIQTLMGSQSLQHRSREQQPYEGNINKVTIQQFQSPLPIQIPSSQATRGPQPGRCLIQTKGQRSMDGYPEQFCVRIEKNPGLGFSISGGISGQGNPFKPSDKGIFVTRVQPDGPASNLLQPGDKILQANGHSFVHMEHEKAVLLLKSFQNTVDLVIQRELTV
UniProt Q16553, sequence (Q16553 whole entry, looked up): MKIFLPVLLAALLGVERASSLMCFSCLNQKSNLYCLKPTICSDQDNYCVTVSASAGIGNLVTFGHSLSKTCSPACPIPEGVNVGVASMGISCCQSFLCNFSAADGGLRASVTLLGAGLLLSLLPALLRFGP

Compound in one test: Cc1ccc(NC(=O)c2ccc(CN3CC[C@H](N(C)C)C3)c(C(F)(F)F)c2)cc1Nc1nccc(-c2cncnc2)n1 [bafetinib]
The test is described as follows: log2 fold change, soluble protein after heating vs DMSO (PISA); higher = thermal stabilisation; K562 lysate, 10 uM; active = over 0.2 and 3.5 SD of the protein, either way, in both replicates (recomputed). In a few lines:
(§1)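 Dounce homogenisation of K562 pellets in PBS pH 7.4 with 1 mM MgCl2 produced a crude extract, used at 1 mg/mL protein. Exposure to 10 μM compound lasted 30 min, and aliquots were then heated for 3 min across 48°C-58°C, pooled and brought to 0.5% NP-40 at 4°C. The supernatant after 21,000xg for 90 min was quantified by TMTpro 16plex LC-MS/MS with channel sums equalised. Duplicate values are given as log-two fold change in thermal stability relative to solvent controls.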
Turning to LEPROT (UniProt O15243), the log2 fold change was -0.067.
Regarding KRIT1 (UniProt O00522), the log2 fold change is -0.041.
The same measure, in the same setting: under KLC1 isoform 10 (UniProt Q07866) stands 0.032; under KLHL12 isoform 2 (UniProt Q53G59), -0.131.
Still for that read-out and setting: under KIFC3 isoform 6 (UniProt Q9BVG8) stands -0.221.
Still for that read-out and setting: under MAPK12 (UniProt P53778) stands 0.
Turning to MARCHF6 (UniProt O60337), the log2 fold change was -0.105.
On the same count and under the same terms, the value for MCUB (UniProt Q9NWR8) was -0.045.
As to MMS22L (UniProt Q6ZRQ5), the log2 fold change is -0.152.
On the same count and under the same terms, the value for LIMK1 (UniProt P53667) was -0.348.
On the same count and under the same terms, under MCMBP isoform 2 (UniProt Q9BTE3) stands 0.235.
Turning to MAP4K4 isoform 6 (UniProt O95819), the log2 fold change is 0.016.
Consider MEGF8 (UniProt Q7Z7M0), for which the log2 fold change is 0.068.
Still for that read-out and setting: under LY6E (UniProt Q16553) stands -0.2; under MAP4 isoform 5 (UniProt P27816), 0.081.
The same measure, in the same setting: under MAP4K4 isoform 3 (UniProt O95819) stands 0.03; under MINDY1 isoform 3 (UniProt Q8N5J2), -0.11.
On the same count and under the same terms, the value for MME (UniProt P08473) was 0.058.
Turning to LRRC7 (UniProt Q96NW7), the log2 fold change is 0.112.
In the case of KIF21A (UniProt H0YI78), the log2 fold change was 0.187.
As to METTL21A (UniProt Q8WXB1), the log2 fold change was -0.04.

Compound in a further test: Cc1cccc(CC(=O)N2CCc3c2ccc(-c2cn(C)c4ncnc(N)c24)c3F)n1
The test is described as above. In a few lines:
as §1
In the case of LGALS3BP (UniProt Q08380), the log2 fold change was 0.53.
On to MRPL22 (UniProt Q9NWU5), for which the log2 fold change is 0.05.
With LEPROT (UniProt O15243), the log2 fold change is 0.056.
In the case of KIF2A isoform 2 (UniProt O00139), the log2 fold change is -0.059.
In the case of KIFC3 isoform 6 (UniProt Q9BVG8), the log2 fold change is 0.296.
Still for that read-out and setting: under MAPK12 (UniProt P53778) stands -0.163; under LSM11 (UniProt P83369), -0.394.
The same measure, in the same setting: under MRC2 (UniProt Q9UBG0) stands -0.184.
For the target MARCHF6 (UniProt O60337), the log2 fold change was -0.005.
As to LRRC9 (UniProt Q6ZRR7), the log2 fold change is 0.694 (active).
Still for that read-out and setting: under MCUB (UniProt Q9NWR8) stands -0.016.
Same read-out and setting: under MMS22L (UniProt Q6ZRQ5) stands -0.029.
In the case of LIMK1 (UniProt P53667), the log2 fold change was 0.138.
Take MEGF8 (UniProt Q7Z7M0): the log2 fold change is -0.011.
Still for that read-out and setting: the value for LY6E (UniProt Q16553) was 0.588; that for MAP4K4 isoform 3 (UniProt O95819) was -0.01.
Still for that read-out and setting: under MED28 (UniProt Q9H204) stands -0.038; under MME (UniProt P08473), 0.048; under LRRC7 (UniProt Q96NW7), 0.093.
On the same count and under the same terms, the value for MAPK7 (UniProt Q13164) was -0.099; that for METTL21A (UniProt Q8WXB1) was 0.016.

Source of the values: the supplement of paper PMC10849652.
